Bioassay records: PubChem, Broad Institute
Hits are enriched below; roughly 3.4% of the tested compounds scored in any of these assays.
HSF1 inh – HSF1 inhibition | NIH3T3-HGL HSE-luciferase, MG132-induced, luminescence 8 h; stronger effect = lower value | activity change, negative = inhibition, % at 7.5 µM (by protocol) | 0.77% of 300,000 active;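 active means more than half of replicate wells show activity change below -50%, luminescence cut by over half; inconclusive means some wells, but at most half, below -50%; inactive means no replicate well below -50%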;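 further: luciferase reports HSF-1 transcriptional activity via heat shock element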
Vif inh – blocks HIV Vif function. HEK293T cells, Vif self-association by quenched fluorescence, imaging, 24 h. inhibition, % at 7.49 µM. 0.35% of 340,000 active; in the data active means inhibition above about 50%, passing the limit was not always enough; inconclusive means no clear call, values can overlap the other calls; inactive means below about 31%
HSF-1 act – increases HSF-1 driven luciferase reporter signal | NIH3T3-HGL HSF-1 luciferase reporter, MG132, 8 h; 100% = twice DMSO control signal | activation, % at 9 µM | 1.7% of 300,000 active;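 active means mean replicate activation of at least 50% with a set share of replicates each reaching 50%; inconclusive means only one of those two conditions met; inactive means mean below 50% and too few replicates reaching it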
esBAF inh – SWI/SNF esBAF complex inhibition; AID 602393; 2% of 350,000 active; reporter increase, % at 12.5 µM; mouse ES cells, Bmi1-luciferase knock-in reporter, 24 h; 100% = twice the neutral-well signal; in the data active means activation above about 40%; inconclusive means no clear call, values can overlap the other calls;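 further: a rise in the Bmi1 reporter signal indicates esBAF inhibition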
Numbers stand for hits; 0 = inactive; ? = inconclusive; - = no result given.

SMILES	HSF1 inh	Vif inh	HSF-1 act	esBAF inh
O=C(CN1C(=O)S/C(=C\C=C\c2ccccc2)C1=O)Nc1cccc(O)c1	0	0	153.8	65.2
Cc1ccc(S(=O)(=O)N/N=C/c2c(C)nn(-c3ccccc3)c2C)cc1	-53.7	0	0	0
Cc1ccc(O)c(NC(=O)c2cc(-c3ccccc3)on2)c1	0	0	96	76
C[C@@H]1CN([C@@H](C)CO)C(=O)c2cccc(NC(=O)NC3CCCCC3)c2O[C@H]1CN(C)C(=O)Nc1ccc(F)cc1	-	-	-	0
COc1ccc(-n2ncc3c(NCc4ccco4)ncnc32)cc1	0	0	0	0
O=c1c(-c2nc3ccccc3s2)cccn1Cc1ccc(Cl)c(Cl)c1	0	0	52	-
CCCCCc1cc(=O)c2ccccc2o1	-	0	-	50.2
C[C@@H]1CCCCO[C@H](CN(C)S(=O)(=O)c2ccc(Cl)cc2)[C@@H](C)CN([C@H](C)CO)C(=O)c2cc(NS(=O)(=O)c3cn(C)cn3)ccc2O1	-	-	-	0
COc1ccc2nc(COC(=O)c3cccc([N+](=O)[O-])c3)c(C(C)=O)[n+]([O-])c2c1	0	0	0	-
CCOC(=O)c1cc(-c2ccccc2C)nn1Cc1cc(C)no1	-	0	-	46
COc1ccc(NC(=O)n2ncc3cc(Cl)ccc32)cc1OC	0	0	53	0
C[C@@H]1CN([C@H](C)CO)C(=O)Cc2cc(NC(=O)Cc3cn(C)c4ccccc34)ccc2O[C@H]1CN(C)C(=O)Nc1cccc2ccccc12	-	-	-	0
C[C@@H]1CCCCO[C@@H](CN(C)S(=O)(=O)c2cccs2)[C@H](C)CN([C@@H](C)CO)C(=O)c2cc(NC(=O)Nc3cccc4ccccc34)ccc2O1	-	-	-	0
CNC(=O)C1=C(C)Nc2nc3ccccc3n2C1c1cccc(OC)c1 (centres undefined)	0	0	0	0
Cc1cccc(N(CC(=O)NCc2ccccc2)C(=O)Cn2nnc(-c3ccc(C)o3)n2)c1	0	0	0	-
Cc1ccc(F)cc1NC(=O)CCc1c(C)nn(-c2ccc(N3CCCCC3)nn2)c1C	0	?	0	65.0
S=C1NC2=C(CCCC2=C2SCCCS2)C(c2ccccc2)N1 (centres undefined)	0	0	0	-
CC=Cc1ccc2n(c1=O)C[C@@H]1[C@@H](CO)[C@H](C(=O)Nc3ccc(-c4ccccc4)cc3)N(CCC)[C@H]21 (mixture of isomers)	-	-	-	0
Cc1ccccc1CNC(=O)Cc1ccccc1[N+](=O)[O-]	0	-	0	42
CCCNC(=O)NC[C@@H]1[C@H](c2ccc(C3=CCCCC3)cc2)[C@H](CO)N1C(C)=O	-	-	-	0
COc1cc(O)cc(/C=C/c2ccccc2)c1	-	0	-	50.8
Cc1cccc(C)c1NC(=O)CN1C(=O)NC(C)(CCc2ccccc2)C1=O (centres undefined)	-91	-	0	-
Cc1ccnc(SCC(=O)N2CCc3ccccc32)n1	0	0	0	56
CCOc1ccc(C(=O)COC(=O)c2cccc(-n3cnnn3)c2)cc1	0	0	0	74
Cc1onc(-c2ccc(Cl)cc2Cl)c1C(=O)/C=C/N(C)C	0	0	0	-
SMILES	HSF1 inh	Vif inh	HSF-1 act	esBAF inh
CCOC(=O)c1c(-c2ccccc2)csc1NC(=O)c1cccc(N2C(=O)CCC2=O)c1	0	0	85	0
Cc1ccc(-c2noc(-c3cc4ccccc4oc3=O)n2)cc1	0	0	0	0
CCCC(=O)Nc1sc(C)c(-c2ccc(OC)cc2)c1C#N	-	0	-	-
COc1ccc(S(=O)(=O)N2C[C@H](O)COC[C@H]3O[C@H](CC(=O)N[C@@H]4CCN(Cc5ccccc5)C4)CC[C@@H]32)cc1	-	-	-	0
Cc1ccc(/C=C2/CNC/C(=C/c3ccc(C)cc3)C2=O)cc1	-	120	-	0
Cc1ccc(Nc2nc(N)nc(CCl)n2)cc1	0	0	0	-
C[C@@H]1CN([C@H](C)CO)C(=O)Cc2cc(NC(=O)c3ccncc3)ccc2O[C@H]1CN(C)Cc1ccc2c(c1)OCO2	-	-	-	0
CCOC(=O)/C=C/C(=O)Nc1ccccc1-c1ccccc1NC(=O)/C=C/C(=O)OCC	-56	0	0	-
Oc1c(CN2CCOCC2)cc(COCc2ccccc2)c2cccnc12	-78.5	0	0	-
COc1ccc(N2C(=O)C(C)(C)C2c2c(O)ccc3ccccc23)cc1 (centres undefined)	-73	0	0	0
C[C@@H]1CN([C@@H](C)CO)C(=O)c2cccc(NC(=O)C3CCCCC3)c2O[C@H]1CN(C)S(=O)(=O)c1ccccc1	-	-	-	0
Cc1ccccc1C(=O)c1cccn1CC(=O)NCc1cccc(Cl)c1	0	0	0	64
CCSc1nnc(-c2ccc(Cl)cc2Cl)o1	0	0	0	0
Cn1c(=O)[nH]c(=O)c2c1nc(SCCC(=O)O)n2Cc1cccc(Br)c1	0	0	0	0
COc1ccc(NC(=O)Nc2ccc3c(c2)[C@@H]2C[C@@H](CC(=O)NC4CCCC4)O[C@H](CO)[C@@H]2O3)cc1	-	-	-	0
c1ccc2[nH]c(NCc3ccc4c(c3)OCO4)nc2c1	0	0	55	0
CNC[C@@H]1Oc2cc(C#Cc3cccnc3)ccc2S(=O)(=O)N([C@H](C)CO)C[C@H]1C	-	-	-	0
Cc1nn(-c2ccccc2)c2c1C(c1ccncc1)C(C#N)=C(N)O2 (centres undefined)	0	0	0	-
O=C(NNc1ncnc2c1cnn2-c1cccc(Cl)c1)c1ccco1	0	0	64	0
Cc1ccc(S(=O)(=O)Nc2ccc3c(c2)C(=O)N([C@@H](C)CO)C[C@@H](C)[C@@H](CN(C)C(=O)c2ccccc2)OCCCC[C@@H](C)O3)cc1	-	-	-	0
N#C/C(=C\c1cn(Cc2ccc(F)cc2)c2ccccc12)C(=O)NCc1ccco1	0	0	0	-
COc1ccc(C)cc1NC(=O)CCc1c(C)nn(-c2ccc(N3CCCCC3)nn2)c1C	0	0	0	61.2
CNC[C@@H]1Oc2ncc(-c3cccc(C(=O)N(C)C)c3)cc2C(=O)N([C@@H](C)CO)C[C@@H]1C	-	-	-	0
CCOC(=O)/C=C/C(=O)N1CCc2ccccc21	0	0	84.2	0
COc1cccc(NC(=S)NC(=O)/C=C/c2ccco2)c1	0	102	0	0
SMILES	HSF1 inh	Vif inh	HSF-1 act	esBAF inh
CCN(CC(=O)Nc1c(F)cccc1F)C(=O)c1cccc(-n2cccc2)c1	0	74	0	0
Cc1oc(/C=N/NC(=O)CC2(C)OCCO2)cc1Br	-53.2	0	0	0
Cc1ccc(S(=O)(=O)N(C)C[C@@H]2Oc3ccc(NS(=O)(=O)c4ccc(Cl)cc4)cc3C(=O)N([C@@H](C)CO)C[C@H]2C)cc1	-	-	-	0
COc1cccc(NC(=O)N[C@H]2C=C[C@@H](CC(=O)Nc3ccc(-c4ccccc4)cc3)O[C@H]2CO)c1	-	-	-	0
COc1ccc(CCNc2oc(Cc3cccc4ccccc34)nc2C#N)cc1OC	0	0	0	-
C[C@H]1CN([C@@H](C)CO)C(=O)Cc2cc(NC(=O)CCC(F)(F)F)ccc2O[C@H]1CN(C)Cc1ccc(C(=O)Nc2ccccc2N)cc1	-	-	-	0
O=S(=O)(c1cccs1)N1CN(Cc2ccco2)c2nc3ccccc3nc21	0	0	0	0
O=C1CCCN1CCC1CCN(C(=O)Nc2ccccc2)CC1	-68	0	0	0
CCCOc1ccc(-c2cnc(N)s2)cc1	0	-	0	76
Cc1sc(NC(=O)c2ccc(Br)s2)c(C(N)=O)c1C	0	-	61	?
O=C(Nc1ccccc1Cl)c1cc(C2CCCN(C(=O)OCCF)C2)on1 (centres undefined)	-	0	-	?
CC(=O)c1c(C)[nH]c(C(=O)OCc2c(F)cccc2Cl)c1C	0	0	0	0
Cn1c(-c2ccc([N+](=O)[O-])cc2)nc2ccccc21	0	0	0	0
